Our source for the outcome and AC50 values is PubChem BioAssay (EPA / NIEHS).

Holding throughout (settings): mRNA level, 48 h; actives raise or lower the signal
Read-out in assay [1]: Glutamate-cysteine ligase catalytic (GCLC), GCLC (gene 2729)
In words: LTEA_HepaRG_GCLC: Life Technologies and Expression Analysis (LTEA) Assay for Glutamate-cysteine ligase catalytic (GCLC) using HepaRG (AID 2283498). The essentials:
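Oxidative-stress marker GCLC is measured as mRNA change in human HepaRG liver cells after 48 h chemical treatment in 0.5% DMSO, eight concentrations from 100 uM. Activity is fitted bidirectionally against vehicle.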

Read-out in assay [2]: growth arrest and DNA damage 45 (GADD45G), GADD45G (gene 10912)
Kind of assay: LTEA_HepaRG_GADD45G: Life Technologies and Expression Analysis (LTEA) Assay for growth arrest and DNA damage 45 (GADD45G) using HepaRG (AID 2283499). The essentials: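 Gain or loss of GADD45G mRNA, quantified by TaqMan qRT-PCR against three housekeeping genes, is fitted in both directions relative to 0.5% DMSO. Human HepaRG cultures receive test chemical for 48 h at up to 100 uM.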

Read-out in assay [3]: Glutamate-cysteine ligase regulatory (GCLM), GCLM (gene 2730)
In words: LTEA_HepaRG_GCLM: Life Technologies and Expression Analysis (LTEA) Assay for Glutamate-cysteine ligase regulatory (GCLM) using HepaRG (AID 2283500). The essentials: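 HepaRG, 48 h dosing, 100 uM top, half-log x8, 0.5% DMSO vehicle. Readout: GCLM mRNA by TaqMan qRT-PCR, housekeeping-normalized (ACTB/GAPDH/POLR2A). Curves fit bidirectionally vs DMSO baseline.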

Read-out in assay [4]: Glutathione S-transferase M3 (GSTM3), GSTM3 (gene 2947)
In words: LTEA_HepaRG_GSTM3: Life Technologies and Expression Analysis (LTEA) Assay for Glutathione S-transferase M3 (GSTM3) using HepaRG (AID 2283501). The essentials: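 HepaRG, plated 48 h, then serum-free induction medium; test chemical 48 h, duplicate; 100 uM top, half-log x8, 0.5% DMSO. Read-out: GSTM3 mRNA (TaqMan qRT-PCR, Fluidigm array). Bidirectional fit vs DMSO.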

Read-out in assay [5]: Heat shock 70 kDa protein 1 (HSPA1A), gene 3303
In words: LTEA_HepaRG_HSPA1A: Life Technologies and Expression Analysis (LTEA) Assay for Heat shock 70 kDa protein 1 (HSPA1A) using HepaRG (AID 2283502). In a few lines: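 HepaRG, 48 h exposure, 8-pt half-log CRC from 100 uM in 0.5% DMSO, duplicates. Readout: TaqMan qRT-PCR of HSPA1A mRNA, housekeeping-normalized (ACTB/GAPDH/POLR2A). Bidirectional fit vs 0.5% DMSO baseline.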

Read-out in assay [6]: Hypoxia-inducible factor 1-alpha (Homo sapiens) (UniProt Q16665)
In words: LTEA_HepaRG_HIF1A: Life Technologies and Expression Analysis (LTEA) Assay for Hypoxia-inducible factor 1 (HIF1A) Trancription factor using HepaRG (AID 2283503). The essentials: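 Gain- or loss-of-signal HIF1A mRNA changes are fitted against a DMSO baseline. HepaRG cultures receive eight concentrations, highest 100 uM, for 48 h in serum-free induction medium with 0.5% DMSO.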

Read-out in assay [7]: 3-Hydroxy-3-Methylglutaryl-CoA Synthase 2 (HMGCS2), HMGCS2 (gene 3158)
Kind of assay: LTEA_HepaRG_HMGCS2: Life Technologies and Expression Analysis (LTEA) Assay for 3-Hydroxy-3-Methylglutaryl-CoA Synthase 2 (HMGCS2) using HepaRG (AID 2283504). In a few lines:
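HepaRG, plated 48 h then switched to serum-free induction media; cmpd 8-pt, max 100 uM, 1/2-log, 0.5% DMSO, n=2, 48 h. HMGCS2 mRNA by Fluidigm TaqMan qRT-PCR, ACTB/GAPDH/POLR2A norm; bidirectional fit vs DMSO.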

Read-out in another assay: HGF (gene 3082)
Kind of assay: LTEA_HepaRG_HGF: Life Technologies and Expression Analysis (LTEA) Assay for Hepatocyte Growth Facto (HGF) using HepaRG (AID 2283505). In a few lines: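 Read-out is HGF transcript level by qRT-PCR, normalized to three housekeeping genes, fitted bidirectionally against 0.5% DMSO vehicle. Human HepaRG cells received test chemicals for 48 h at up to 100 uM.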

Read-out in assay [8]: Insulin Like Growth Factor 1 (IGF1), IGF1 (gene 3479)
Kind of assay: LTEA_HepaRG_IGF1: Life Technologies and Expression Analysis (LTEA) Assay for Insulin Like Growth Factor 1 (IGF1) using HepaRG (AID 2283506). The essentials: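 qRT-PCR readout of IGF1 mRNA, normalized to three housekeeping genes, after 48 h chemical exposure of HepaRG cells. Concentrations: 8-point half-log series, top 100 uM, 0.5% DMSO vehicle. Gain or loss fitted against DMSO baseline.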

Read-out in assay [9]: Intercellular Adhesion Molecule 1 (ICAM1), ICAM1 (gene 3383)
Kind of assay: LTEA_HepaRG_ICAM1: Life Technologies and Expression Analysis (LTEA) Assay for Intercellular Adhesion Molecule 1 (ICAM1) using HepaRG (AID 2283507). The essentials:
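Readout is qRT-PCR mRNA level, normalized to three housekeeping genes and fitted bidirectionally against 0.5% DMSO vehicle. Human HepaRG cultures received compound for 48 h, top concentration 100 uM with half-log dilutions.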

Read-out in assay [10]: Interleukin 6 (IL6), IL6 (gene 3569)
In words: LTEA_HepaRG_IL6: Life Technologies and Expression Analysis (LTEA) Assay for Interleukin 6 (IL6) using HepaRG (AID 2283509). The essentials:
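Changes in IL6 mRNA, up or down relative to 0.5% DMSO controls, were derived from concentration-response curves in human HepaRG cells treated for 48 h at up to 100 uM, with ACTB, GAPDH and POLR2A as normalizers.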

Read-out in assay [11]: Interleukin 6 Receptor (IL6R), IL6R (gene 3570)
Kind of assay: LTEA_HepaRG_IL6R: Life Technologies and Expression Analysis (LTEA) Assay for Interleukin 6 Receptor (IL6R) using HepaRG (AID 2283510). In a few lines: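 HepaRG, 48 h exposure, 8-pt half-log series, top 100 uM, 0.5% DMSO vehicle, duplicates. Read-out: TaqMan qRT-PCR of IL6R transcript, housekeeping-gene normalized. Gain or loss fitted relative to DMSO baseline.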

Read-out in assay [12]: Potassium channel subfamily K member 1 (KCNK1), KCNK1 (gene 3775)
Kind of assay: LTEA_HepaRG_KCNK1: Life Technologies and Expression Analysis (LTEA) Assay for Potassium channel subfamily K member 1 (KCNK1) using HepaRG (AID 2283511). The essentials:
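Human HepaRG cultures receive test chemicals for 48 h in 0.5% DMSO, top concentration 100 uM with half-log dilutions. Induction or suppression of KCNK1 mRNA relative to DMSO is derived by bidirectional fitting of qRT-PCR data.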

Read-out in assay [13]: Keratin 19 (KRT19), KRT19 (gene 3880)
Kind of assay: LTEA_HepaRG_KRT19: Life Technologies and Expression Analysis (LTEA) Assay for Keratin 19 (KRT19) using HepaRG (AID 2283512). The essentials: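 KRT19 transcript levels, measured by Fluidigm qRT-PCR against three housekeeping genes, are fitted for gain or loss of signal relative to DMSO. Human HepaRG cells receive test chemicals (top 100 uM, half-log steps, 0.5% DMSO) for 48 hours.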

Read-out in assay [14]: JUN Transcription Factor, JUN (gene 3725)
Kind of assay: LTEA_HepaRG_JUN: Life Technologies and Expression Analysis (LTEA) Assay for JUN Transcription Factor using HepaRG (AID 2283513). The essentials:
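HepaRG, 48 h exposure, 8-pt half-log series top 100 uM, 0.5% DMSO, duplicate. JUN mRNA by qRT-PCR (Fluidigm), housekeeping-normalized (ACTB/GAPDH/POLR2A); bidirectional curve fit vs DMSO baseline.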

Read-out in assay [15]: Lipase C (LIPC), LIPC (gene 3990)
Kind of assay: LTEA_HepaRG_LIPC: Life Technologies and Expression Analysis (LTEA) Assay for Lipase C (LIPC) using HepaRG (AID 2283514). The essentials: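 In this multiplexed gene-expression screen, human HepaRG cultures received test chemicals for 48 h across eight concentrations with 100 uM highest, in duplicate. Values reflect LIPC mRNA induction or suppression versus DMSO vehicle, from normalized qRT-PCR.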

Read-out in assay [16]: Lipoprotein lipase (LPL), LPL (gene 4023)
Kind of assay: LTEA_HepaRG_LPL: Life Technologies and Expression Analysis (LTEA) Assay for Lipoprotein lipase (LPL) using HepaRG (AID 2283515). The essentials:
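Concentration-response testing used half-log steps from 100 uM in 0.5% DMSO on human HepaRG cells, 48 h, duplicate wells. Phenobarbital 1 mM served as induction control; LPL mRNA was normalized to ACTB, GAPDH, POLR2A.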

Read-out in assay [17]: MicroRNA 122 (MIR122), gene 406906
Kind of assay: LTEA_HepaRG_MIR122: Life Technologies and Expression Analysis (LTEA) Assay for MicroRNA 122 (MIR122) using HepaRG (AID 2283516). Note: the transcript read is the microRNA miR-122. The essentials: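 qRT-PCR read-out (TaqMan, Fluidigm array), normalized to three housekeeping genes; HepaRG cells dosed 48 h at 8 concentrations up to 100 uM in 0.5% DMSO, duplicate; gain or loss fitted against DMSO baseline.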

Read-out in assay [18]: matrix metalloproteinase-10 (MMP10), MMP10 (gene 4319)
In words: LTEA_HepaRG_MMP10: Life Technologies and Expression Analysis (LTEA) Assay for matrix metalloproteinase-10 (MMP10) using HepaRG (AID 2283517). The essentials: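 In differentiated HepaRG cultures kept in 0.5% DMSO, test chemicals act for 48 h over an eight-point range with a top dose of 100 uM. Expression is then quantified by TaqMan RT-PCR against ACTB, GAPDH and POLR2A.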

Values joined by “and” are separate entries in the source; they are usually repeats but may differ in a detail not shown here. Identical values can stand only once. Where a structure was tested more than once in an assay, its records may differ in their call. Active and inactive are the calls of the source. Rule for the calls: active = hit-call score of the fitted dose curve at least 0.9, where 1 is the maximum; inactive = score below 0.9.

Sequence of Hypoxia-inducible factor 1-alpha (Homo sapiens) (Q16665 whole entry, looked up): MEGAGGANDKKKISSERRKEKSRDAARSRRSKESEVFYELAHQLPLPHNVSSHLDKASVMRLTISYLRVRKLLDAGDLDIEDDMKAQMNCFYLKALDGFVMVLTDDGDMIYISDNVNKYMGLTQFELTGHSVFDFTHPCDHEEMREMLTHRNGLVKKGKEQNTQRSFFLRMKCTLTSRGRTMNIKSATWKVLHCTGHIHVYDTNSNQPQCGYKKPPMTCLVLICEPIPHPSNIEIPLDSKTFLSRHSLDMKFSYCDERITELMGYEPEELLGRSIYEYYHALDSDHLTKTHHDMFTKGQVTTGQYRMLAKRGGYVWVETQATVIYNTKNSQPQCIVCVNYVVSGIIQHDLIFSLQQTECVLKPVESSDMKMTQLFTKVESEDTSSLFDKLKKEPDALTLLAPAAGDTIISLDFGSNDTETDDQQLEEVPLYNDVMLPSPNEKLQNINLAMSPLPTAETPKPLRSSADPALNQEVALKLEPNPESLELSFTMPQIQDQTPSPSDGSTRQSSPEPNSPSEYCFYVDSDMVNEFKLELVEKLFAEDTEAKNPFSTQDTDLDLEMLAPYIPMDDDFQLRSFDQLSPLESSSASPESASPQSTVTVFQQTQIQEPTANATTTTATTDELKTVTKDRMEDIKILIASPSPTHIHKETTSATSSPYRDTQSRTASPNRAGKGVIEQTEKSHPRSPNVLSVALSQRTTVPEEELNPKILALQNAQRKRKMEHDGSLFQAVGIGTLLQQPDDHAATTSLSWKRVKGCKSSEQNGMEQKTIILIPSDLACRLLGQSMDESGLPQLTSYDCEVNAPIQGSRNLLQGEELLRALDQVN

For the compound `CCCCC(CC)COC(=O)c1ccccc1C(=O)OCC(CC)CCCC` (stereo not drawn), the call in [1], in [2], in [3], in assay [4], in [5] and in [6] was inactive. Besides, the outcome (in assay [7]; in the assay with HGF (gene 3082); in assay [8]; in assay [9]; in assay [10]; in assay [11]) was inactive. For the same compound, the compound was called inactive in assay [12], in assay [13], in assay [14], in assay [15], in assay [16] and in [17]. Moreover, in assay [18], the compound was classed as inactive.
In the case of `CCNc1nc(Cl)nc(NCC)n1`, the compound was classed as inactive in assay [1], in assay [2], in assay [3], in [4], in assay [5] and in assay [6]. Besides, the compound was classed as inactive (in [7]; with HGF (gene 3082); in assay [8]; in assay [9]; in [10]; in assay [11]). Also, the call in assay [12], in [13], in assay [14], in [15], in assay [16] and in [17] was inactive. Further, the compound was classed as inactive in [18].
Turning to `C=CCC1=C(C)C(OC(=O)C2C(C=C(C)C)C2(C)C)CC1=O` (stereo not drawn), the outcome in assay [1], in assay [2], in assay [3], in [4], in [5] and in assay [6] was inactive. Moreover, the compound was classed as inactive (with HGF (gene 3082); in [9]; in [10]; in assay [11]; in assay [12]; in [14]). In addition, the call in assay [15], in [16] and in assay [18] was inactive. Also, the AC50 – broadly, the concentration giving half of the maximal activity seen – in [7] was 82.1 µM (active) and 80.4 µM (active) and 87.9 µM (active); in [8] it was 79.6 µM (active) and 72 µM (active) and 50 µM (active); in assay [10], 50 µM (active) and 74.3 µM (active); in [13] it was 50 µM (active) and 88.1 µM (active) and 40.4 µM (active); in [15], 84 µM (active).
